YopH PTP inh: YopH (Yersinia) phosphatase inhibition; 140,000 tested, 0.16% active; inhibition, % (test concentration not listed); AID 898; fluorescence Ex485/Em525; in the data active = inhibition above about 50%
RmlC RmlD mix: mixture blocks RmlC and RmlD coupled enzyme activity; 110,000 tested, 0.39% active; inhibition, % at 5.5 µM; RmlC/RmlD coupled enzyme inhibition, 384-well mixture HTS; in the data active = inhibition above about 30%, passing the limit was not always enough
RmlCD artifact: counter-screen for RmlC/RmlD inhibitors: fluorescence artifact; RmlC/RmlD assay fluorescence artifact counter-screen; 360 tested, 96% active; calls only; shares compounds with RmlC RmlD mix; call rule not given here;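 also: compound alone with no enzyme and no substrates present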
Starred values were filed as active, the others as inactive; i = inactive; ? = inconclusive; · = not tested or not shown; + = active, no number. Shown are actives, neighbours in structure and some others; about 0.41% of the full set was active somewhere.

SMILES | YopH PTP inh | RmlC RmlD mix | RmlCD artifact
COC(=O)c1cc(=O)nc2sc(-c3cccs3)nn12 | 15.2 | 39.4* | +
CCOC(=O)CC(=O)CSc1nc(C)cc(C)c1C#N | -3.7 | 110.3* | +
CC1(C)CC(=O)C2=C(C1)OC1=C(C(=O)CC(C)(C)C1)C2(C)C | -13.2 | · | ·
Cc1cc(/C=C(\C#N)C(=O)OCC(=O)NC(=O)NC(C)(C)C)c(C)n1CCC(C)C | 4.7 | 2.4 | ·
O=C(CCCn1c(=O)[nH]c2ccsc2c1=O)N1CCN(c2ccccn2)CC1 | 6.2 | 70.0* | i
Cc1ccc(-c2nc3ccccn3c2NC(=O)c2ccco2)cc1 | -10.6 | -12.5 | ·
Nc1c(S(=O)(=O)c2cccs2)c2nc3ccccc3nc2n1/N=C/c1cccc(O)c1 | -29.2 | -26.6 | ·
CCOc1cc(/C=C2/C(=N)N3C=CSC3=NC2=O)ccc1OCCCOc1ccccc1C | -1.5 | 40.1* | +
CCc1ccc(C2=NNC(=Nc3cccc(S(=O)(=O)N(C)C)c3)SC2)cc1 | 5.5 | · | ·
CC1=CC(c2ccccc2)n2nc(NS(=O)(=O)c3ccc(C)cc3)nc2N1 (stereo not drawn) | -49.0 | 53.6* | +
Oc1ccccc1/C=N/c1c(-c2ccco2)nc2ccccn12 | 14.1 | 38.8* | +
CCOc1ccccc1Oc1c(C)oc2c(CN3CCN(C)CC3)c(O)ccc2c1=O | -14.6 | 19.0 | ·
CC(=O)Oc1ccc2c(C)cc(=O)[nH]c2c1 | -55.1 | 64.2* | +
Cc1cccn2c(=O)c3cc(C(=O)NCc4cccnc4)c(=N)n(C(C)C)c3nc12 | -14.5 | 33.1* | +
CC(=O)Nc1c(OC(C)=O)ccc2c(C)cc(=O)oc12 | -42.7 | + | +
CCOc1ccc(Nc2oc(-c3ccco3)nc2C#N)cc1 | -25.3 | -14.8 | ·
Cc1cc2cc(CN(Cc3ccc4c(c3)OCO4)C(=O)c3ccco3)c(=O)[nH]c2cc1C | -9.3 | 12.3 | ·
CS(=O)(=O)N(CC(=O)Nc1cccnc1)c1ccc2c(c1)OCO2 | -23.9 | 5.3 | ·
COC(CNC(=O)c1coc2nc3ccccc3nc12)OC | · | · | i
COc1ccc2ccc(=O)oc2c1 | -27.0 | -6.7 | ·
COc1ccc(-c2ccc3oc(-c4ccc(OC)cc4)c(C#CCCO)c3c2)cc1 | · | -182.3 | ·
CC1CCCN(Cc2c(O)ccc3c(=O)c(-c4nc5ccccc5s4)c(N)oc23)C1 (stereo not drawn) | -39.2 | -16.9 | ·
NS(=O)(=O)c1ccc(N2N=C(c3ccccc3)CC2c2ccc(F)cc2)cc1 (stereo not drawn) | -19.9 | 148.9* | +
CCOc1ccc(Nc2oc(-c3cccc(Cl)c3)nc2C#N)cc1 | -5.7 | 35.6* | +
N#CCSc1nc2c(cc1C#N)CCCC2 | -39.5 | 0.0 | ·
SMILES | YopH PTP inh | RmlC RmlD mix | RmlCD artifact
Nc1nc(N)c2nc(-c3ccccc3)c(N)nc2n1 | -24.6 | 119.1* | +
CCc1nnc(NC(=O)CSc2nc3c(cc2C#N)CCC3)s1 | 1.3 | 56.0* | +
COc1cc2cc(CN(Cc3ccc4c(c3)OCO4)C(=O)c3ccco3)c(=O)[nH]c2cc1OC | -14.7 | 45.8* | +
CCn1c2ccccc2c2cc(/C=N/n3cnnc3)ccc21 | -40.7 | 5.1 | ·
O=C(O)c1ccc(-c2nc3ccccc3[nH]2)cc1 | -27.1 | · | i
CCc1cc2c(CN3CCN(C)CC3)cc(=O)oc2cc1O | -45.5 | -1.9 | ·
C=CCc1ccccc1OCC(=O)N/N=C/c1ccc(OC(C)=O)cc1OC(C)=O | -28.1 | · | ·
COC(=O)c1ccc(CSc2ccc3nnc(-c4cccc(F)c4)n3n2)o1 | -34.9 | 8.0 | ·
Cc1cc(C)c2[nH]c(=O)c(=O)[nH]c2c1 | 10.5 | -4.5 | ·
COCCNC(=O)COc1ccc(Br)cc1Cl | -12.9 | -8.6 | ·
COc1ccccc1Oc1c(C)oc2cc(OC(=O)c3ccco3)ccc2c1=O | -25.6 | 105.0* | +
CCc1ccc(OCc2nnc(SCC(=O)Nc3cccc(C(=O)N4CCOCC4)c3)o2)cc1 | -29.1 | · | ·
Cc1ccc(C2=NOC(C)(c3nnc(Cc4ccccc4)o3)C2)cc1 (stereo not drawn) | · | 12.2 | ·
Cc1ccc(OC(=O)c2oc3ccc(F)cc3c2C)c(C)c1 | -20.5 | -11.7 | ·
COC(=O)CC(=O)CSc1nc2c(cc1C#N)CCCCC2 | -15.5 | 137.8* | +
COC(=O)c1cc(=O)nc2sc(-c3ccc(F)cc3)nn12 | -27.1 | -49.0 | ·
CCSc1nnc(NC(=O)CSc2nc3c(cc2C#N)CCCC3)s1 | -25.3 | ? | ·
COCC(=O)Nc1ccc(-c2cn3cccnc3n2)cc1 | -49.6 | 95.7* | +
Nc1ccc(-c2nc3c(Cl)c(N)ccc3[nH]2)cc1 | -10.7 | 116.0* | +
COc1ccc2cc(CN(Cc3cccnc3)Cc3nnnn3Cc3ccccc3)c(=O)[nH]c2c1 | -34.9 | 32.7* | i
CCOC(=O)C1=C(C)N(c2ccc(Cl)cc2)C(=O)NC1c1cccc([N+](=O)[O-])c1 (stereo not drawn) | -25.3 | · | ·
CCc1nc(SCC(=O)O)c(C#N)cc1C | -46.0 | -2.1 | ·
CC1(C)Cc2ccccc2-c2nc(NCCO)n(-c3ccccc3)c(=O)c21 | -21.1 | 51.0* | +
CCCCCc1cc(=O)oc2c(C(CCN(CC)CC)c3ccc(N(C)C)cc3)c(OC)cc(OC)c12 (stereo not drawn) | · | -7.0 | ·
CCOC(=O)CC(=O)CSc1nc2ccc(C)cc2cc1C#N | -43.1 | + | +
SMILES | YopH PTP inh | RmlC RmlD mix | RmlCD artifact
Cc1c(NS(=O)(=O)c2ccc(N(C)C3CCCCC3)c([N+](=O)[O-])c2)c(=O)n(-c2ccccc2)n1C | -23.0 | · | ·
CCOC(=O)C1=C(CSc2nc(-c3ccccc3)ccc2C#N)OC(N)=C(C#N)C1c1cccnc1 (stereo not drawn) | 8.7 | 44.6* | +
CCOc1ccc2oc(-c3ccccc3)c(C(=O)O)c2c1 | 20.5 | 26.0 | ·
CC1CCN(C(=O)CSCC(=O)Nc2nc(-c3cccs3)cs2)CC1 | -5.5 | -15.0 | ·
CCOC(=O)CC(=O)CSc1nc(-c2cccnc2)cc(C)c1C#N | -33.8 | 1.6 | ·
CCOc1ccc(N(CC)S(=O)(=O)c2ccc3c(c2)n(C)c(=O)c(=O)n3C)cc1 | -33.1 | -2.4 | ·
O=C(NCc1ccccc1)C1(C(F)(F)F)C/C(=C\CCO)CCCO1 (stereo not drawn) | · | 5.1 | ·
CCOC(=O)CC(=O)CSc1nc(CC)c(C)cc1C#N | · | · | +
CCOC(=O)C1=C(CSc2nc(-c3ccccc3)ccc2C#N)OC(N)=C(C#N)C1c1ccccc1 (stereo not drawn) | -6.3 | 29.8 | ·
NNc1nnc(-c2ccccc2)c(-c2ccccc2)n1 | -19.4 | 5.1 | ·
NC1=NC[C@H](CC2CCCCC2)N1CCc1cc(C(F)(F)F)cc(C(F)(F)F)c1 | · | -90.1 | ·
O=C(NCc1ccco1)c1ccc2nc3sc4c(c3c(=O)n2c1)CCCC4 | -46.4 | 45.8* | +
O=C(Nc1ccc(-c2nc3cc(NC(=O)c4cccs4)ccc3o2)cc1)c1cccs1 | -27.7 | 92.8* | +
CCOC(=O)c1cc2ccc(OC(=O)c3ccco3)cc2oc1=O | -46.7 | + | +
Cc1cc(OCC(=O)N(C(C)C)C(C)C)cc(C)c1Br | -2.2 | · | ·
CCOC(=O)c1c(-c2ccccc2)oc2cc(CN(C)C)c(O)c(CN(C)C)c12 | -13.0 | · | ·
Cc1nn(-c2ccccc2)c(Cl)c1C(=O)NCc1cccs1 | 0.0 | · | ·
COC(=O)c1ccc(COC(=O)CCc2nc(-c3ccccc3)c(-c3ccccc3)o2)cc1 | -17.7 | 2.2 | ·
Nc1c(S(=O)(=O)c2cccs2)c2nc3ccccc3nc2n1Cc1cccs1 | -30.2 | 12.8 | ·
CC(=O)Nc1ccc(S(=O)(=O)N(C)CC(=O)OCC(=O)Nc2cccnc2Cl)cc1 | -25.6 | · | ·
CCOCC(=O)Nc1cc(-c2cn3cccnc3n2)ccc1C | -40.2 | 107.3* | +
C=CCn1c(SCc2c(C)noc2C)nnc1C1COc2ccccc2O1 (stereo not drawn) | -46.3 | 29.2 | ·

Screening results as filed in PubChem.
